The values that follow come from PubChem BioAssay (NCATS).

Results filed as inconclusive are left out. Activity calls are given as the source filed them. Calls follow the shape of the full dose curve.

Assay [1] in a line: qHTS drug screen for cell cycle checkpoint inhibitors in PARPi-resistant BRCA-mutant ovarian cancer cell lines. (AID 1963452). Also: potency is read from the fitted curve at half-maximal effect. The settings on record: PEO1/OlaR viability, CellTiter-Glo luminescence, 96 h; for Z-AUC: stronger effect = lower value. An outline of the steps:
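PEO1, PEO4 and PEO1/OlaR ovarian cancer cells, 600 per well, exposed 96 h at 37C to a dilution series. Viability read by CellTiter-Glo luminescence, normalized to DMSO and empty wells; activity summarized as Z-AUC.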
(In general: In qHTS, concentration-response curves come from the screen itself.)

Assay [2] is described as follows: qHTS for identification of novel therapeutic agents for treatment of microphthalmiaassociated transcription factor (MiT) renal cell carcinoma (RCC) (AID 1963991).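 Also: curves scaled with 100% = DMSO viability and 0% = empty wells.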 The settings on record: CellTiter-Glo, 48 h, stronger effect = lower value. An outline of the steps:
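UOK109/UOK124/UOK145 (TFE3 fusions, three partners); 500 cells/well; MIPE v4.0, 1912 cpds, 11 conc.; 48 h, 37 C; CellTiter-Glo, 15 min RT; lum. Norm.: DMSO 100%, empty 0%.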

Where [3] appears, read: measured here: PEO1 parental Z-AUC.
The mark [4] stands for this setting: TFE3-RCC UOK109 viability, measured here: UOK109 Z-AUC.
The mark [5] stands for this setting: TFE3-RCC viability, measured here: UOK124 Z-AUC.
Setting [6] is: TFE3-RCC viability, measured here: UOK145 Z-AUC.

For the compound `Cc1csc(NC(=O)c2sc3nc4c(c(C(F)(F)F)c3c2N)CCC4)n1`, the Z-AUC in assay [1] is 0.359 (inactive); in assay [1] (setting [3]), 0.125; in assay [1] (measured here: PEO4 Z-AUC), 0.375.

Consider `Cc1ccc(-n2nc(C(C)(C)C)cc2NC(=O)Nc2ccc(OCCN3CCOCC3)c3ccccc23)cc1`, for which the Z-AUC is 0.154 (inactive) in assay [1], 0.786 in assay [1] (setting [3]) and 0.35 in assay [1] (measured here: PEO4 Z-AUC).

Regarding `CNC(=O)c1ccccc1Sc1ccc2c(/C=C/c3ccccn3)n[nH]c2c1`, the Z-AUC in assay [1] was 0.578 (inactive); in assay [1] (setting [3]) it was 0.269; in assay [1] (measured here: PEO4 Z-AUC) it was 0.241.

As to `Cc1cccc(-c2[nH]c(C(C)(C)C)nc2-c2ccc3nccnc3c2)n1`, the Z-AUC in assay [1] is 0.914 (inactive); in assay [1] (setting [3]) it was 0.697; in assay [1] (measured here: PEO4 Z-AUC), 0.424.

Regarding `COc1cc(F)c(F)c(Nc2ccc(I)cc2F)c1NS(=O)(=O)C1(C[C@H](O)CO)CC1`, in assay [1], the Potency is 2450 nM (active).

For `CO[C@@H]1[C@H](N(C)C(=O)c2ccccc2)C[C@H]2O[C@]1(C)n1c3ccccc3c3c4c(c5c6ccccc6n2c5c31)C(=O)NC4`, the Potency in assay [1] is 1550 nM (active).

As for `Cc1cc(SCc2sc(-c3ccc(C(F)(F)F)cc3)nc2C)ccc1OCC(=O)O`, the Z-AUC was 1.25 (inactive) in assay [1], 0.45 in assay [1] (setting [3]) and 0.535 in assay [1] (measured here: PEO4 Z-AUC). For the same compound, the z-score amounted to 0.936 in assay [2] (setting [4]), 0.482 in assay [2] (setting [5]) and 0.629 in assay [2] (setting [6]).

In the case of `O=C(O)[C@@H](c1ccc(OCc2ccc3ccccc3n2)cc1)C1CCCC1`, the figures for the Z-AUC in assay [1], in assay [1] (setting [3]) and in assay [1] (measured here: PEO4 Z-AUC) were 1.02 (inactive), 0.403 and 0.552, respectively. The z-score amounted to 0.431 in assay [2] (setting [4]), 0.636 in assay [2] (setting [5]) and 0.202 in assay [2] (setting [6]).

With `NC(=O)c1ccc(I)c([N+](=O)[O-])c1`, the Z-AUC was 1.56 (inactive) in assay [1], 1.77 in assay [1] (setting [3]) and 1.61 in assay [1] (measured here: PEO4 Z-AUC). For the same compound, the z-score in assay [2] (setting [4]) is 0.172; in assay [2] (setting [5]), 0.616; in assay [2] (setting [6]) it was -0.107.

Consider `CCCn1c(=O)c2[nH]c(C34CC5CC3C[C@@H](C5)C4)nc2n(CCC)c1=O`, for which the Z-AUC in assay [1] is 0.471 (inactive); in assay [1] (setting [3]) it was 0.393; in assay [1] (measured here: PEO4 Z-AUC), 0.158.

For the compound `CCOc1ccn(-c2ccc(F)cc2)c(=O)c1C(=O)Nc1ccc(Oc2ccnc(N)c2Cl)c(F)c1`, the Z-AUC in assay [1] was -0.773 (inactive); in assay [1] (setting [3]), -0.706; in assay [1] (measured here: PEO4 Z-AUC), -0.86.

In the case of `CCN(CC)CCCC(C)Nc1nc(C)cc(Nc2ccc3nc(C)cc(N)c3c2)n1` (stereo unspecified), the Z-AUC in assay [1] is 0.723 (inactive); in assay [1] (setting [3]), 0.692; in assay [1] (measured here: PEO4 Z-AUC), 0.29. The z-score in assay [2] (setting [4]) was found to be 0.273; in assay [2] (setting [5]), 0.864; in assay [2] (setting [6]), 0.237.

As for `Cc1n[nH]c(C)c1Cc1sc2c(c1C(=O)N1C[C@H](O)CO1)c(=O)n(C)c(=O)n2CC(C)C`, the figures for the Z-AUC in assay [1], in assay [1] (setting [3]) and in assay [1] (measured here: PEO4 Z-AUC) were -0.106 (inactive), -0.977 and -0.228, respectively. For the same compound, the z-score in assay [2] (setting [4]) was determined as 0.549; in assay [2] (setting [5]), 0.656; in assay [2] (setting [6]), 0.704.

As to `OCCC#Cc1nc(-c2ccc(F)cc2)c(-c2ccncc2)n1CCCc1ccccc1`, the Z-AUC is 1.23 (inactive) in assay [1], 0.482 in assay [1] (setting [3]) and 0.663 in assay [1] (measured here: PEO4 Z-AUC).

`NC(=O)c1ccc(-c2nc(-c3ccc4c(c3)OCCO4)c(-c3ccccn3)[nH]2)cc1`: the Z-AUC in assay [1] is 0.559 (inactive); in assay [1] (setting [3]) it was 0.194; in assay [1] (measured here: PEO4 Z-AUC), 0.167.

In the case of `CC(C)(C)NCC(O)c1ccc(O)c(CO)c1` (stereo unspecified), the Z-AUC in assay [1] is 0.197 (inactive); in assay [1] (setting [3]), 0.915; in assay [1] (measured here: PEO4 Z-AUC) it was 0.881. Also, the z-score in assay [2] (setting [4]) amounted to 0.712; in assay [2] (setting [5]), 0.591; in assay [2] (setting [6]), 2.94.

On to `C[C@@H]1CN(Cc2ccc(F)cc2)[C@@H](C)CN1C(=O)c1cc2c(C(=O)C(=O)N(C)C)cn(C)c2cc1Cl`, for which the Z-AUC was 0.142 (inactive) in assay [1], 0.03 in assay [1] (setting [3]) and 0.299 in assay [1] (measured here: PEO4 Z-AUC).

Consider `O=C(O)CCc1ccc(NCc2cccc(Oc3ccccc3)c2)cc1`, for which the Z-AUC was 1.62 (inactive) in assay [1], 1.54 in assay [1] (setting [3]) and 1.47 in assay [1] (measured here: PEO4 Z-AUC). Further, the z-score in assay [2] (setting [4]) is 0.226; in assay [2] (setting [5]), 0.797; in assay [2] (setting [6]), 0.0253.

Take `NC(=O)C1CCCc2c1[nH]c1ccc(Cl)cc21` (stereo unspecified): the Z-AUC was -0.722 (inactive) in assay [1], 0.489 in assay [1] (setting [3]) and -0.557 in assay [1] (measured here: PEO4 Z-AUC). Moreover, the z-score in assay [2] (setting [4]) worked out at 0.0433; in assay [2] (setting [5]), 0.823; in assay [2] (setting [6]) it was 0.151.

`Fc1ccc(Cl)cc1-c1nc(Nc2ccncc2)c2nccnc2n1`: the values for the Z-AUC in assay [1], in assay [1] (setting [3]) and in assay [1] (measured here: PEO4 Z-AUC) were 0.985 (inactive), 1.18 and 1.09, respectively.

`CC(C)(Sc1ccc(CCN(CCCCC2CCCCC2)C(=O)NC2CCCCC2)cc1)C(=O)O`: the Z-AUC was 1.3 (inactive) in assay [1], 1.26 in assay [1] (setting [3]) and 1.25 in assay [1] (measured here: PEO4 Z-AUC). Further, the z-score in assay [2] (setting [4]) is 0.806; in assay [2] (setting [5]) it was 0.0749; in assay [2] (setting [6]), 0.555.
